Screens from PubChem.
DUSP3 inh – VHR1 phosphatase inhibitors, primary screen, biochemical, colorimetric, HTS; Dual specificity protein phosphatase 3 (Homo sapiens), P51452; recombinant VHR phosphatase, colorimetric substrate read-out; inhibition, % at 20 µM; actives 0.7% (n = 50,000); AID 1992, 2009; in the data active means inhibition above about 60%
Target sequence (P51452 whole entry, looked up): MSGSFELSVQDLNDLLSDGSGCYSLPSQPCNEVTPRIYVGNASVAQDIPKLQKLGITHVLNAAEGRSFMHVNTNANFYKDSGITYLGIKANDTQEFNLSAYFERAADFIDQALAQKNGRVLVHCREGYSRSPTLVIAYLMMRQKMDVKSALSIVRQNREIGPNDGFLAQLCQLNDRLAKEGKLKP
Each line names hits and unclear results; the compound was inactive in the other large screens. This is one part of a sample in which hits are shown more often than they occur.

O=C1NC(=S)NC(=O)C1=Cc1ccc(-c2ccc([N+](=O)[O-])cc2Br)o1	DUSP3 inh 64.2
COc1cc(C2Nc3ccccc3NC3=C2C(=O)CC(c2ccc(Cl)cc2)C3)cc(Br)c1O (stereo not drawn)	none
CCOC(=O)C1=C(O)/C(=C/c2ccc(O)cc2)SC1=Nc1ccccc1	none
CC(C)C1=NN2C(=N)/C(=C/c3cc(Cl)ccc3OCc3ccccc3)C(=O)N=C2S1	none
O=C1NN(c2ccc(Cl)c(Cl)c2)C(=O)/C1=C/c1cccc([N+](=O)[O-])c1	DUSP3 inh 78.4
COc1ccc2c(C)cc(=O)oc2c1I	none
CN1C(=O)NC(=O)/C(=C/c2cccc3ccccc23)C1=O	none
CCN1C(=O)/C(=C/c2ccc(N3CCCC3)cc2)C(=O)NC1=S	none
COC(=O)c1c(-c2ccc(C(C)(C)C)cc2)csc1N	DUSP3 inh 94.7
COc1ccccc1Cc1noc(-c2ccc([N+](=O)[O-])cc2)n1	none
O=C1CC(c2ccccc2)CC2=C1C(c1ccc(Cl)c([N+](=O)[O-])c1)Nc1ccccc1N2 (stereo not drawn)	none
Cc1cc(C)nc(NS(=O)(=O)c2ccc(Nc3nc(-c4sc(N)nc4C)cs3)cc2)n1	DUSP3 inh 67.4
C=CCN1C(=O)/C(=C\c2ccc(Br)cc2)C(=O)NC1=S	none
CC(=O)c1ccc(NC(=O)c2ccoc2C)cc1	none
O=C1NC(=S)N(c2cccc(Cl)c2)C(=O)/C1=C\c1ccc(N2CCCC2)cc1	none
CCOc1cc(C(=O)N2CCc3ccccc3C2)cc(OCC)c1OCC	none
CCOC(=O)C1=NNC(C(=O)c2ccccc2)C1c1ccc(OC)cc1 (stereo not drawn)	none
O=C(NCCOC(=O)c1ccc2c(c1)OCO2)c1cccnc1	none
CCOC(=O)c1c(-c2ccc(C(C)C)cc2)csc1N	none
O=C1C2C3C=CC(C4CC34)C2C(=O)N1c1cccc(C(F)(F)F)c1 (stereo not drawn)	none
CCOc1cc(/C=N/n2cnnc2)ccc1OCc1cccc2ccccc12	DUSP3 inh 112
Cc1cc(NS(=O)(=O)c2ccc(Nc3nc(-c4ccccn4)cs3)cc2)no1	none
C=CCN1C(=O)/C(=C\c2ccc(-c3ccc([N+](=O)[O-])cc3Br)o2)C(=O)NC1=S	none
CCC(C)c1ccc(OCCOc2c(Cl)cc(/C=N/n3cnnc3)cc2OC)cc1 (stereo not drawn)	none
CCOc1cc(C2Nc3ccccc3NC3=C2C(=O)CC(c2ccccc2)C3)cc(Br)c1O (stereo not drawn)	DUSP3 inh 98.9
Cc1cccc(NC(=O)C2C(c3ccccc3)C=CC(c3ccccc3)C2C(=O)O)c1C (stereo not drawn)	DUSP3 inh 97.9
CCOC(=O)c1ccccc1NC(=O)c1cc(Cl)ccc1OC	none
CC(=O)c1ccc(NC(=O)c2ccc(-c3ccc(Cl)cc3Cl)o2)cc1	none
O=C(O)c1ccc(-c2cc(Cl)ccc2Cl)o1	none
CC1=C(C(=O)OCc2ccccc2)C(c2ccccc2OC(C)C)CC(=O)N1 (stereo not drawn)	none
Cc1[nH]c2ccccc2c1/C=C/c1nc2ccccc2c(=O)n1-c1cccc([N+](=O)[O-])c1	DUSP3 inh 78.1
CN(C)S(=O)(=O)NCCCNc1ccc([N+](=O)[O-])cc1	none
Cc1ccc(C=C2C(=O)NC(=S)N(c3ccccc3F)C2=O)s1	none
CCOC(=O)c1sc(NC(=O)c2ccc(S(=O)(=O)N3CCCC3)cc2)c(C(=O)OCC)c1C	none
O=c1[nH]c(/C=C/c2ccccc2O)c([N+](=O)[O-])c(=O)[nH]1	none
CCOC(=O)c1c(-c2ccc(-c3ccccc3)cc2)csc1N	none
O=C1NC(=O)N(c2ccc(Cl)cc2)C(=O)/C1=C/c1ccc(Br)o1	none
CCc1cc(=O)oc2cc(OCc3cccc(C)c3)ccc12	none
CCN(C(=O)c1ccc(OC)cc1)c1ccccc1	none
O=C1NN(c2ccc(Cl)c(Cl)c2)C(=O)/C1=C/c1cc([N+](=O)[O-])ccc1O	none
Cc1c(/C=C/c2nc3ccccc3c(=O)[nH]2)c2ccccc2n1C	none
Clc1cc2c(cc1CSc1nc3ncccc3[nH]1)OCO2	none
O=C1CC(=O)N(c2cccc(Cl)c2)N1	DUSP3 inh 74.6
CCOC(=O)c1c(NC(=O)c2ccco2)sc(C(=O)Nc2ccc(OC)cc2OC)c1C	none
O=C1CSC2=NCN(c3cccc(Cl)c3)CN12	none
O=C1NC(=S)N(c2ccc(Br)cc2)C(=O)/C1=C\c1ccc(-c2ccc([N+](=O)[O-])cc2)o1	none
CCOC(=O)C1=NNC(C(=O)c2ccccc2)C1c1ccccc1 (stereo not drawn)	none
O=C(/C=C/c1ccc(-c2ccccc2[N+](=O)[O-])o1)Nc1ccc(-c2nc3ccccc3o2)cc1	DUSP3 inh 106
O=C1NC(=O)/C(=C\c2cccc(Cl)c2)S1	none
CC(=O)/C(CN1CCCCC1)=N/O	none
CC(C)Oc1ccccc1C1CC(=O)Nc2c1cc(Br)c1ccccc21 (stereo not drawn)	DUSP3 inh 108.2
Cc1cc(/C=N/Nc2ccc([N+](=O)[O-])cn2)c(C)n1-c1ccc(F)cc1	DUSP3 inh 87
COc1cc(NC(=O)COc2ccc(Br)cc2)cc(OC)c1	none
CC1=C(C(=O)OCCc2ccccc2)C(c2ccccc2OC(C)C)CC(=O)N1 (stereo not drawn)	none
Cc1ccc(N2CCN(C(=S)c3ccc(-c4cccc([N+](=O)[O-])c4)o3)CC2)cc1	DUSP3 inh 90.9
O=C(O)CCCc1sc(/C(=N\O)C(=O)O)cc1[N+](=O)[O-]	none
CN(C)CCNC(=O)C12CC3CCC(CC(C3)C1)C2	none
O=C1NC(=O)N(c2ccccc2)C(=O)/C1=C\c1cccn1-c1ccc([N+](=O)[O-])cc1	none
COc1ccccc1OCCOc1cccc(/C=N/n2cnnc2)c1	none
NC(=O)c1c(-c2ccc(Cl)cc2)csc1N	DUSP3 inh 66.6
N/C(=N\OC(=O)COc1cccc2ccccc12)c1cccc([N+](=O)[O-])c1	none
O=C1NC(=S)N(c2ccccc2F)C(=O)/C1=C/c1ccc(Sc2ccccc2)o1	none
c1ccc(-n2nnnc2SCc2cccc(CSc3nnnn3-c3ccccc3)n2)cc1	none
O=C(NN=C(/C=C/c1ccccc1)/C=C/c1ccccc1)c1ccc(O)cc1O	none
COc1ccc(/C=N/N=c2\sc3ccccc3n2C)c(OC)c1	DUSP3 inh 97.7
O=C1/C(=C\c2cccc3ccccc23)SC(=S)N1CCc1ccccc1	none
CCc1ccc(N2C(=O)NC(=O)/C(=C/C=C/c3ccco3)C2=O)cc1	none
Oc1c(Br)cc(Br)cc1C=Nc1ccc(Cl)c2cccnc12	none
O=C(c1sc2ccccc2c1Cl)N1CCN(Cc2ccccc2)CC1	none
CN(C)C=Nc1ncnc2c(C#N)c3n(c12)CCCCC3	none
O=C1NC(=S)N(c2ccc(Cl)c(Cl)c2)C(=O)/C1=C/c1cccs1	none
CCCC1=NN2C(=N)/C(=C/c3ccccc3C)C(=O)N=C2S1	none
O=C(/C=C/c1ccc(-c2ccccc2[N+](=O)[O-])o1)Nc1ccc(O)c(-c2nc3ccccc3o2)c1	none
COc1ccc(C2CC(=O)C3=C(C2)Nc2ccccc2NC3c2cc3c(cc2Cl)OCO3)cc1 (stereo not drawn)	none
O=C(Nc1ccc(F)cc1)c1ccc(C#Cc2ccccc2)cc1	none
Fc1ccccc1-n1nnnc1SCc1cc2c(cc1Cl)OCO2	DUSP3 inh 113.6
C/C(=C1/C(=O)N(c2nc3ccccc3s2)N=C1C(F)(F)F)N1CCC2CCCN2C1 (stereo not drawn)	none
O=c1[nH]c2ccccc2cc1/C=N\Nc1nc(-c2ccccc2)c2cc(Cl)ccc2n1	none
O=C(Nc1ccc(C(=O)N2CCOCC2)cc1)c1c(Cl)cccc1Cl	none
O=C1c2ccccc2C(=O)c2c1c(-c1ccccc1)nn2-c1ccccc1	none
CCOc1cc(C2Nc3ccccc3NC3=C2C(=O)CC(c2ccc(OC)cc2)C3)cc(Br)c1O (stereo not drawn)	none
COc1cc(/C=N/n2cnnc2)ccc1OCCOc1ccc(C(C)(C)C)cc1	none
CC(C)c1ccc(NC(=O)c2cccc(Cl)c2)cc1	none
CC(C)C(C(=O)O)N1C(=O)/C(=C\c2ccccn2)SC1=S (stereo not drawn)	none
O=C(/C=C/c1ccco1)Nc1ccc(-c2nc3ncccc3o2)cc1	none
O=C1NC(=S)N(c2ccccc2F)C(=O)C1=Cc1ccco1	DUSP3 inh 87.0
COC(=O)c1c(-c2ccc(OC)cc2)csc1N	none
